From PubChem BioAssay (EPA / NIEHS) come the findings set out here.

Activity calls are given as the source filed them. The calls were made as follows: active = hit-call score of the fitted dose curve at least 0.9, where 1 is the maximum; inactive = score below 0.9.

Details in all cases: mRNA level, 48 h; actives raise or lower the signal
Read-out in assay [1]: DNA damage-inducible transcript 3 (DDIT3), DDIT3 (gene 1649)
Kind of assay: LTEA_HepaRG_DDIT3: Life Technologies and Expression Analysis (LTEA) Assay for DNA damage-inducible transcript 3 (DDIT3) using HepaRG (AID 2283488). In outline:
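qRT-PCR readout (Fluidigm TaqMan), housekeeping-normalized to ACTB, GAPDH, POLR2A. HepaRG cells, 48 h exposure, 8-point half-log series from 100 uM in 0.5% DMSO, duplicates. Gain or loss of signal fitted against DMSO baseline.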

Read-out in assay [2]: Pro-epidermal growth factor (Homo sapiens) (UniProt P01133)
Kind of assay: LTEA_HepaRG_EGF: Life Technologies and Expression Analysis (LTEA) Assay for Epidermal growth factor (EGF) using HepaRG (AID 2283489). Put shortly: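 HepaRG cells (~100,000/well, 48 h pre-culture) exposed in duplicate for 48 h in serum-free induction medium to 8 half-log concentrations up to 100 uM in 0.5% DMSO. EGF mRNA by qRT-PCR, normalized to ACTB/GAPDH/POLR2A; bidirectional fit versus DMSO.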

Read-out in assay [3]: Early growth response protein 1 (EGR1) transcription factor, EGR1 (gene 1958)
Kind of assay: LTEA_HepaRG_EGR1: Life Technologies and Expression Analysis (LTEA) Assay for Early growth response protein 1 (EGR1) transcription factor using HepaRG (AID 2283490). Put shortly: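 EGR1 transcript levels quantified by qRT-PCR (Fluidigm arrays) against three housekeeping genes after 48 h chemical exposure of HepaRG cells. Eight-point half-log series topping at 100 uM, 0.5% DMSO vehicle, analyzed for gain or loss.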

Read-out in assay [4]: Ezrin (EZR), EZR (gene 7430)
Kind of assay: LTEA_HepaRG_EZR: Life Technologies and Expression Analysis (LTEA) Assay for Ezrin (EZR) using HepaRG (AID 2283491). Put shortly:
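Gain or loss of EZR mRNA is scored relative to 0.5% DMSO in human HepaRG cultures treated 48 h with test chemicals in duplicate, eight half-log concentrations from 100 uM.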

Read-out in another assay: CYP3A5 (gene 1577)
Put plainly: LTEA_HepaRG_CYP3A5: Life Technologies and Expression Analysis (LTEA) Assay for CYP3A5 using HepaRG (AID 2283493). In outline: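 qRT-PCR read-out: CYP3A5 transcript in HepaRG lysates, housekeeping-normalized (ACTB/GAPDH/POLR2A), fitted bidirectionally against 0.5% DMSO baseline. Exposure 48 h, eight half-log concentrations up to 100 uM, duplicates.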

Read-out in assay [5]: Fatty Acid-Binding Protein 1 (FABP1), FABP1 (gene 2168)
Put plainly: LTEA_HepaRG_FABP1: Life Technologies and Expression Analysis (LTEA) Assay for Fatty Acid-Binding Protein 1 (FABP1) using HepaRG (AID 2283494). Put shortly:
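FABP1 expression by TaqMan qRT-PCR, normalised to three housekeeping genes, in HepaRG cells after 48 h chemical treatment. Eight-point half-log series topping at 100 uM in 0.5% DMSO, duplicates; gain or loss fitted relative to vehicle.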

Read-out in assay [6]: Cytochrome P450 4A22 (Homo sapiens) (UniProt Q5TCH4)
Put plainly: LTEA_HepaRG_CYP4A22: Life Technologies and Expression Analysis (LTEA) Assay for Cytochrome P450 4A22 (CYP4A22) using HepaRG (AID 2283495). In outline:
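Differentiated HepaRG cells in serum-free induction medium exposed 48 h in duplicate to eight half-log concentrations up to 100 uM in 0.5% DMSO. CYP4A22 mRNA quantified by TaqMan qRT-PCR, normalized to ACTB, GAPDH and POLR2A; bidirectional fit versus DMSO.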

Read-out in assay [7]: Cytochrome P450 7A1 (Homo sapiens) (UniProt P22680)
Kind of assay: LTEA_HepaRG_CYP7A1: Life Technologies and Expression Analysis (LTEA) Assay for Cytochrome P450 7A1 (CYP7A1) using HepaRG (AID 2283496). Put shortly:
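Using 0.5% DMSO as vehicle and baseline, chemicals were tested in duplicate over an 8-point range from 100 uM on HepaRG cells for 48 h; qRT-PCR signals were normalised to ACTB, GAPDH and POLR2A.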

Read-out in assay [8]: Glutathione S-Transferase (GSTA2), GSTA2 (gene 2939)
Kind of assay: LTEA_HepaRG_GSTA2: Life Technologies and Expression Analysis (LTEA) Assay for Glutathione S-Transferase (GSTA2) using HepaRG (AID 2283497). Put shortly:
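GSTA2 transcript levels came from Fluidigm TaqMan qRT-PCR normalized to three housekeeping genes, fitted in both directions against DMSO. HepaRG cultures received chemicals for 48 h in serum-free induction medium (0.5% DMSO), 8 half-log concentrations up to 100 uM, duplicate.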

Read-out in assay [9]: Glutamate-cysteine ligase catalytic (GCLC), GCLC (gene 2729)
Kind of assay: LTEA_HepaRG_GCLC: Life Technologies and Expression Analysis (LTEA) Assay for Glutamate-cysteine ligase catalytic (GCLC) using HepaRG (AID 2283498). In outline: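 Expression by TaqMan qRT-PCR, normalized to three housekeeping genes (ACTB, GAPDH, POLR2A), with up- or down-regulation fitted against DMSO. HepaRG cells dosed in duplicate for 48 h with 8 half-log concentrations up to 100 uM, vehicle 0.5% DMSO.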

Read-out in assay [10]: growth arrest and DNA damage 45 (GADD45G), GADD45G (gene 10912)
Kind of assay: LTEA_HepaRG_GADD45G: Life Technologies and Expression Analysis (LTEA) Assay for growth arrest and DNA damage 45 (GADD45G) using HepaRG (AID 2283499). Put shortly: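 Differentiated human HepaRG cells, 48 h post-plating, exposed 48 h in serum-free induction medium to 8 half-log concentrations (top 100 uM, 0.5% DMSO) in duplicate. GADD45G mRNA measured by Fluidigm TaqMan qRT-PCR, normalized to ACTB, GAPDH, POLR2A; bidirectional fit versus DMSO.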

Read-out in assay [11]: Glutamate-cysteine ligase regulatory (GCLM), GCLM (gene 2730)
Kind of assay: LTEA_HepaRG_GCLM: Life Technologies and Expression Analysis (LTEA) Assay for Glutamate-cysteine ligase regulatory (GCLM) using HepaRG (AID 2283500). Put shortly:
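HepaRG, 48 h dosing, 100 uM top, half-log x8, 0.5% DMSO vehicle. Readout: GCLM mRNA by TaqMan qRT-PCR, housekeeping-normalized (ACTB/GAPDH/POLR2A). Curves fit bidirectionally vs DMSO baseline.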

Read-out in assay [12]: Glutathione S-transferase M3 (GSTM3), GSTM3 (gene 2947)
Put plainly: LTEA_HepaRG_GSTM3: Life Technologies and Expression Analysis (LTEA) Assay for Glutathione S-transferase M3 (GSTM3) using HepaRG (AID 2283501). Put shortly: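 Differentiated human HepaRG cells were exposed in duplicate for 48 h in serum-free induction medium, 8 points from 100 uM top in half-log steps, 0.5% DMSO. GSTM3 mRNA was measured by TaqMan qRT-PCR, normalized to ACTB, GAPDH and POLR2A; bidirectional fit versus DMSO.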

Read-out in assay [13]: Heat shock 70 kDa protein 1 (HSPA1A), gene 3303
Kind of assay: LTEA_HepaRG_HSPA1A: Life Technologies and Expression Analysis (LTEA) Assay for Heat shock 70 kDa protein 1 (HSPA1A) using HepaRG (AID 2283502). In outline: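 HepaRG, 48 h exposure, 8-pt half-log CRC from 100 uM in 0.5% DMSO, duplicates. Readout: TaqMan qRT-PCR of HSPA1A mRNA, housekeeping-normalized (ACTB/GAPDH/POLR2A). Bidirectional fit vs 0.5% DMSO baseline.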

Read-out in assay [14]: Hypoxia-inducible factor 1-alpha (Homo sapiens) (UniProt Q16665)
Kind of assay: LTEA_HepaRG_HIF1A: Life Technologies and Expression Analysis (LTEA) Assay for Hypoxia-inducible factor 1 (HIF1A) Trancription factor using HepaRG (AID 2283503). In outline: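 Gain- or loss-of-signal HIF1A mRNA changes are fitted against a DMSO baseline. HepaRG cultures receive eight concentrations, highest 100 uM, for 48 h in serum-free induction medium with 0.5% DMSO.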

Read-out in assay [15]: 3-Hydroxy-3-Methylglutaryl-CoA Synthase 2 (HMGCS2), HMGCS2 (gene 3158)
Kind of assay: LTEA_HepaRG_HMGCS2: Life Technologies and Expression Analysis (LTEA) Assay for 3-Hydroxy-3-Methylglutaryl-CoA Synthase 2 (HMGCS2) using HepaRG (AID 2283504). In outline:
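Human HepaRG cells in serum-free induction medium were exposed in duplicate for 48 h to 8-point half-log series from 100 uM top in 0.5% DMSO. HMGCS2 mRNA measured by TaqMan qRT-PCR, normalised to ACTB, GAPDH, POLR2A; bidirectional fit versus DMSO.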

Read-out in a further assay: HGF (gene 3082)
Put plainly: LTEA_HepaRG_HGF: Life Technologies and Expression Analysis (LTEA) Assay for Hepatocyte Growth Facto (HGF) using HepaRG (AID 2283505). Put shortly: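 Differentiated HepaRG cells in serum-free induction medium exposed 48 h in duplicate, 8 half-log concentrations from 100 uM in 0.5% DMSO. HGF mRNA by qRT-PCR, normalised to ACTB, GAPDH, POLR2A; bidirectional fitting.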

Read-out in assay [16]: Intercellular Adhesion Molecule 1 (ICAM1), ICAM1 (gene 3383)
Put plainly: LTEA_HepaRG_ICAM1: Life Technologies and Expression Analysis (LTEA) Assay for Intercellular Adhesion Molecule 1 (ICAM1) using HepaRG (AID 2283507). Put shortly: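 Differentiated human HepaRG cells in serum-free induction medium exposed 48 h in duplicate to 8 half-log concentrations (top 100 uM, 0.5% DMSO). ICAM1 mRNA quantified by TaqMan qRT-PCR, normalized to ACTB, GAPDH and POLR2A; bidirectional fitting versus DMSO.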

Read-out in assay [17]: Cytochrome P450 3A7 (Homo sapiens) (UniProt P24462)
Kind of assay: LTEA_HepaRG_CYP3A7: Life Technologies and Expression Analysis (LTEA) Assay for CYP3A7 using HepaRG (AID 2283492). In outline:
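Differentiated HepaRG cells in serum-free induction medium exposed 48 h in duplicate to 8-point half-log series from 100 uM top in 0.5% DMSO. CYP3A7 mRNA by qRT-PCR, normalized to ACTB/GAPDH/POLR2A, bidirectional fit versus DMSO.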

Chain of Hypoxia-inducible factor 1-alpha (Homo sapiens) (Q16665 whole entry, looked up): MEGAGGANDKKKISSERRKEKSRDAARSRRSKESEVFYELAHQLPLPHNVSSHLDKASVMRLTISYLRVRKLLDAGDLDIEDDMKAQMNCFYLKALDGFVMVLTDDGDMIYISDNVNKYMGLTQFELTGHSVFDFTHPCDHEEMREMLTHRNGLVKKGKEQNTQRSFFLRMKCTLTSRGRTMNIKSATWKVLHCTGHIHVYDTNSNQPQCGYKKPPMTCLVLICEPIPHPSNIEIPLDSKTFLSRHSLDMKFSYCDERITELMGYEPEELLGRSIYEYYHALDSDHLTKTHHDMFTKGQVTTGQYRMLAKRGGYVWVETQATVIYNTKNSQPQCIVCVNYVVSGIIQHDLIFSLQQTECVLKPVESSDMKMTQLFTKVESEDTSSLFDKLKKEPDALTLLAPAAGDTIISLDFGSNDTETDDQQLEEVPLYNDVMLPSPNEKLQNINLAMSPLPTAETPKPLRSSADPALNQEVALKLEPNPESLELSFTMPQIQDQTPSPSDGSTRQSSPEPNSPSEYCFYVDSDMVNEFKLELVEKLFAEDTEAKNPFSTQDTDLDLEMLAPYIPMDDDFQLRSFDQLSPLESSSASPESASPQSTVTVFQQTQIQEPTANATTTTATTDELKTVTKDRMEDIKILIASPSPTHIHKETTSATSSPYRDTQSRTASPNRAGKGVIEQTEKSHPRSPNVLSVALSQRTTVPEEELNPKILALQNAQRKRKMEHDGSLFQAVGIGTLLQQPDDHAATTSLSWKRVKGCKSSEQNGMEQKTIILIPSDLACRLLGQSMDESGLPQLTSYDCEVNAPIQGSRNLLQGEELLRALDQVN
Chain of Cytochrome P450 3A7 (Homo sapiens) (P24462 whole entry, looked up): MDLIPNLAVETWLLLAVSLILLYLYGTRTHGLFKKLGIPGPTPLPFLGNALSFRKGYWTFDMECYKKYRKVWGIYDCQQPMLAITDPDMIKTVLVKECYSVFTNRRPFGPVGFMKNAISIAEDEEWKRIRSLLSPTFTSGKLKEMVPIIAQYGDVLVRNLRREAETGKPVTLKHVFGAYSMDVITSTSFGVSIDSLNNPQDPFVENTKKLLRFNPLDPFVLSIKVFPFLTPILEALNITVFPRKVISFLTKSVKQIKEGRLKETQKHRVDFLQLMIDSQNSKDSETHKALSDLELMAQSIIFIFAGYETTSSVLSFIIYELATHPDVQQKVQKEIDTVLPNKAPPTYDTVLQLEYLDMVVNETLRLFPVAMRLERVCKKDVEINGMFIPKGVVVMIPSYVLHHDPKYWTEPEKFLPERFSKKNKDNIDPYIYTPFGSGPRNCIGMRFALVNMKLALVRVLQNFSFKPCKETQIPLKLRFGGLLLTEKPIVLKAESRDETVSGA

`CNC(=O)ON=C(SC)C(=O)N(C)C`: the outcome (in assay [1]; in [2]; in assay [3]; in assay [4]; with CYP3A5 (gene 1577); in assay [5]) was inactive. Besides, the call in [6], in assay [7], in assay [8], in assay [9], in assay [10] and in [11] was inactive. Also, the outcome (in assay [12]; in assay [13]; in [14]; in assay [15]; with HGF (gene 3082); in [16]) was inactive.
Regarding `CCCOCC(=Nc1ccc(Cl)cc1C(F)(F)F)n1ccnc1`, the AC50 in assay [1] is 72.4 µM (active); in [17] it was 23 µM (active); with CYP3A5 (gene 1577), 71 µM (active); in assay [5], 14.6 µM (active); in assay [6], 15.8 µM (active); in [7], 30.6 µM (active). Also, the AC50 in [8] was 35 µM (active); in [9] it was 91 µM (active); in assay [14] it was 87.3 µM (active); in [15] it was 53.2 µM (active); in assay [16] it was 88.2 µM (active). In addition, the compound was classed as inactive (in [2]; in assay [3]; in [4]; in assay [10]; in assay [12]; in the assay with HGF (gene 3082)).
For `Nc1c(Cl)cc([N+](=O)[O-])cc1Cl`, the AC50 in assay [1] was 35.1 µM (active); in [3], 31.8 µM (active); in [4], 50 µM (active); in [17] it was 84.2 µM (active); with CYP3A5 (gene 1577), 27.5 µM (active); in assay [5], 41.8 µM (active). The AC50 in assay [6] was 74.2 µM (active); in [8], 64.7 µM (active); in assay [9] it was 88 µM (active); in assay [10], 50 µM (active); in [12], 50 µM (active); in assay [13] it was 26.8 µM (active). Moreover, the AC50 in [14] is 86.6 µM (active); in assay [15] it was 50 µM (active). The outcome (in assay [2]; with HGF (gene 3082); in assay [16]) was inactive.

Broadly, the AC50 is the concentration giving half of the maximal activity seen.
